Values without a mark were called inactive. Active and inactive are the calls of the source.

Chain of Luciferin 4-monooxygenase (Photinus pyralis) (P08659 whole entry, looked up): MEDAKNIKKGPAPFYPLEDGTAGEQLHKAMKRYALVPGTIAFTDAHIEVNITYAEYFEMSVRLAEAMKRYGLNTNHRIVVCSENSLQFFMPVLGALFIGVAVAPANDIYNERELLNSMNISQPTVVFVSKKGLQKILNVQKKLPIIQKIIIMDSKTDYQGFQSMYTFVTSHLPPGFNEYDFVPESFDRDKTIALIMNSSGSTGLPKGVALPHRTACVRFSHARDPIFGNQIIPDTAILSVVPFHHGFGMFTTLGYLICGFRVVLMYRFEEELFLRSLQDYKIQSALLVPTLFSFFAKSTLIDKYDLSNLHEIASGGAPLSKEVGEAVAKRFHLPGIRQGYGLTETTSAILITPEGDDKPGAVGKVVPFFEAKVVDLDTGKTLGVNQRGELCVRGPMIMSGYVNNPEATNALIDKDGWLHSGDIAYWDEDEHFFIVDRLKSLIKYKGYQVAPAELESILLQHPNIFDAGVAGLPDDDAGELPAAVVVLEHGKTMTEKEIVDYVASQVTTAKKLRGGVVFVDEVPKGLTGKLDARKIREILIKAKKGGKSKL

This assay addresses Luciferin 4-monooxygenase (Photinus pyralis) (UniProt P08659). Description: inhibition of purified Photinus pyralis luciferase – biochemical, luminescence, purified enzyme, 2006 set, primary screen (AID 1141).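 Further: cell-free assay with purified firefly luciferase at 100 ng per well in PBS; test concentration not given here.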 As to conditions: purified firefly luciferase, SteadyGlo luminescence, 30 min; higher = more signal, called active from +8 up or from −8 down.
Take `C=C(C)C1C(=C)CN([C@H](CO)c2ccccc2)C1=O` (stereo partly specified): the z-score was 1.01.

For the compound `COc1ccc(C(O)C2C=CC3C(=O)N(c4ccccc4)C(=O)C3N2Nc2ccccc2F)cc1OCc1ccccc1` (stereo unspecified), the z-score is -0.237. On to `COCCCNC(=O)[C@@]1(Cc2ccccc2)N=C(c2ccc(OCCCO)cc2)O[C@H]1c1ccccc1`, for which the z-score was -0.391. Consider `CC(C)C(CO)N1C(=O)[C@@H]2[C@H]3C(=O)OCC=C[C@H]3OC23C=CCN(C(C)C)C(=O)[C@@H]13` (stereo partly specified), for which the z-score is 0.316. Regarding `[N-]=[N+]=Nc1ccccc1[C@H]1OC(c2ccc(OCCCO)cc2)=N[C@@]1(Cc1ccccc1)C(=O)O`, the z-score was -9.33 (active). In the case of `Cc1ccc(S[C@]2(C(=O)NC(C)C)CC(=O)N(Cc3ccccc3Cl)[C@@H]2c2ccc(CO)cc2I)cc1`, the z-score is -0.102. On to `CN(C)CCCCCCNC(=O)[C@@H]1C[C@@H]2C(=O)N[C@@H](CCCCN)C(=O)N2[C@@H]1c1cccc(OCCO)c1`, for which the z-score was -1.61. Turning to `CC(C)(C)OC(=O)CC[C@]12N=C(c3ccc(OCCCO)cc3)O[C@H]1c1ccccc1N(CCS(=O)(=O)c1ccccc1)C2=O`, the z-score was -8.32 (active).

On to `COCCn1c(C(=O)N2CCCC2)cc2c1C[C@H]1CN(C(=O)c3ccccc3)[C@@](Cc3ccc(F)cc3)(C(=O)OC)[C@@H]21`, for which the z-score was 3.4. On to `CC1CC/C=C\[C@H]2OC34C=CCN(C(C)(C)C)C(=O)[C@H]3N(CCCCCCO)C(=O)[C@@H]4C2C(=O)O1` (stereo partly specified), for which the z-score was -0.939. The value for `COCCOC(=O)N1C(=O)[C@@]2(c3cc(C#Cc4ccc(OC)cc4)ccc31)[C@H](C(N)=O)[C@H]1C(=O)O[C@H](c3ccccc3)[C@H](c3ccccc3)N1[C@@H]2c1ccccc1OCCO` was 0.0449; that for `O=C1OCCC/C=C\[C@H]2OC34C=CCN(c5ccc6ccccc6c5)C(=O)[C@H]3N(CCCCCCO)C(=O)[C@@H]4C12` (stereo partly specified) was -1.47.

In the case of `COc1ccc([C@H]2C[C@H]3C(Br)=C[C@@H]2C(=O)[C@]32CO2)cc1`, the z-score was -0.388. The same measure for `COCCOC(=O)N1C(=O)[C@@]2(c3cc(C#CCCO)ccc31)[C@H](c1ccc(OCCO)cc1)N1[C@H](c3ccccc3)[C@H](c3ccccc3)OC(=O)[C@H]1[C@@H]2C(=O)N1CCN(c2ncccn2)CC1`: -0.836. In the case of `Cc1ccc(C(C)CC(O)C2C=CC3C(=O)N(C)C(=O)C3N2NC(=O)OC(C)(C)C)o1` (stereo unspecified), the z-score is -1.3.

Turning to `C=CC[C@@]1(C(=O)N(C)C)N=C(c2ccc(OCCCO)cc2)O[C@@H]1c1ccccc1N=[N+]=[N-]`, the z-score is -9.07 (active). For the compound `COCCOC(=O)N1C(=O)[C@@]2(c3cc(C#CCCO)ccc31)[C@H](C(=O)Nc1nc3ccccc3s1)[C@H]1C(=O)O[C@H](c3ccccc3)[C@H](c3ccccc3)N1[C@@H]2c1ccc(OCCO)cc1`, the z-score is -2.56.

Regarding `O=C(c1ccccc1)N1Cc2ccccc2[C@@H]2OC(c3ccc(OCCCO)cc3)=N[C@]2(Cc2ccccc2)C1=O`, the z-score was -0.976. For the compound `NCCCCCNC(=O)[C@@H]1C[C@@H]2C(=O)N[C@@H](Cc3ccccc3)C(=O)N2[C@@H]1c1cccc(OCCO)c1`, the z-score is -0.435.

For `COc1ccc([C@H]2OC[C@@H]3CC4(CC=CC4)C(=O)N32)cc1`, the z-score is -0.573. As for `CN1C(=O)C2C=CC(C(O)Cc3ccccc3)N(Nc3ccccc3)C2C1=O` (stereo unspecified), the z-score was -0.492. Regarding `[N-]=[N+]=NCc1ccccc1[C@@H]1OC(c2ccc(OCCCO)cc2)=N[C@]1(Cc1ccccc1N=[N+]=[N-])C(=O)N1CCOCC1`, the z-score is -1.52. The value for `COc1ccc(CCNC(=O)[C@@]2(Sc3ccc(C)cc3)CC(=O)N(C3CCCCC3)[C@@H]2c2ccc(CO)cc2I)cc1` was 0.645; that for `[N-]=[N+]=NCc1ccccc1[C@@H]1OC(c2ccc(OCCCO)cc2)=N[C@]1(CCS(=O)(=O)c1ccccc1)C(=O)NCc1ccccc1` was -0.375; that for `O=C1OCC=C[C@H]2OC34C=CCN(CCN5CCOCC5)C(=O)[C@H]3N(CCCO)C(=O)[C@@H]4[C@@H]12` (stereo partly specified) was -0.206. On to `CCc1oc(CC[C@@H](CO)NC(=O)NCCn2cc(C3(O)CCCCC3)nn2)c(C(=O)OC)c1C(=O)OC`, for which the z-score is 0.654. For the compound `COC(=O)[C@@]1(Cc2ccc(F)cc2)[C@H]2c3cc(C(=O)N(C)C)n(Cc4nc5ccccc5[nH]4)c3C[C@H]2CN1C(=O)c1ccccc1`, the z-score was -0.625. As for `COc1ccc(CCN2C(=O)[C@@]3(c4ccc([N+](=O)[O-])cc4)CC(=O)N(C4CCCCC4)[C@@H]3c3ccc(CO)cc32)cc1`, the z-score was 0.3. With `O=C(O)[C@@]1(CCS(=O)(=O)c2ccccc2)COC(c2ccc(OCCCO)cc2)=N1`, the z-score is 0.299. As for `CC(C)C[C@@H]1NC(=O)[C@H]2C[C@@H](C(=O)NCCCCCCN)[C@@H](c3ccc(O)cc3)N2C1=O`, the z-score is -0.288.

On to `CCCC[C@H]1OB(O)C[C@H]2C1=C(COc1ccccc1)C[C@H]1C(=O)N(C)C(=O)[C@H]12`, for which the z-score was -0.718.

For the compound `O=C1O[C@H](c2ccccc2)[C@H](c2ccccc2)N2[C@H]1[C@@H](C(=O)N1CCN(c3ncccn3)CC1)[C@]1(C(=O)Nc3ccc(C#CC4=CCCCC4)cc31)[C@H]2c1ccc(O)cc1`, the z-score is -0.0055. As to `C#CCN(CC=C(C)C)[C@H](CO)c1ccccc1`, the z-score is 0.648. `Cc1ccc(S[C@]2(C(=O)NCCN3CCOCC3)CC(=O)N(Cc3ccccc3Cl)[C@@H]2c2ccc(CO)cc2)cc1`: the z-score was 1.58.

In the case of `O=C1NC(=O)C2C1C=CC(C(O)Cc1ccccc1)N2Nc1ccc(Cl)cc1Cl` (stereo unspecified), the z-score was 0.981. On to `C=CCOC(=O)[C@@H]1[C@H]2C(=O)O[C@H](c3ccccc3)[C@H](c3ccccc3)N2[C@H](c2ccc(OCCOC(=O)[C@@H]3C[C@@H]4C(=O)N5CCC[C@H]5C(=O)N4[C@@H]3c3ccc(O)cc3)cc2)[C@@]12C(=O)Nc1ccc(I)cc12`, for which the z-score is -0.291.

Source of the values: PubChem BioAssay.
